In all, about 33,000 sequences were measured (“E-score (-0.5 to 0.5)”: median about -0.0014, highest 2% from about 0.25 on). For the sample, the highest values were picked, then their nearest neighbours and some sequences at random.
These sequences were tested against T1, Cad1 (UniProt P24813) (assay: PBM E-score (8-mer binding enrichment) (E-score (-0.5 to 0.5)); higher = stronger / more preferred TF binding). Settings: protein concentration: 100 nM; construct: GST-full length.
T1 sequence: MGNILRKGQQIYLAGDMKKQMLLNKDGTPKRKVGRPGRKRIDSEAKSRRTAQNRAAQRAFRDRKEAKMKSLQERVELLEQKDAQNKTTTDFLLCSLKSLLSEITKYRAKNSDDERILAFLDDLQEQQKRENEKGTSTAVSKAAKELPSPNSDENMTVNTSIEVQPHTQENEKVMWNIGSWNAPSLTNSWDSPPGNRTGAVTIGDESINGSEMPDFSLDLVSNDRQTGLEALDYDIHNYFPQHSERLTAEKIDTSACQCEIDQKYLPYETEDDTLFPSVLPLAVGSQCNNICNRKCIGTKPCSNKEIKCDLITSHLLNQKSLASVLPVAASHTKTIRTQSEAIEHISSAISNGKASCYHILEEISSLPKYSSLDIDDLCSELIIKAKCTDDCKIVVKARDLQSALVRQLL
Method: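 Universal 'all 10-mer' protein binding microarrays (Agilent AMADID 015681) probed with GST-tagged S. cerevisiae TFs (full-length or DBD) made by in vitro transcription/translation (PURExpress), about 100-200 nM. Bound TF was detected with fluorescent anti-GST. Each ungapped 8-mer (which stands for itself and its reverse complement) is scored by the PBM enrichment score (E-score), a modified Wilcoxon-Mann-Whitney statistic from -0.5 to +0.5, computed with the Universal PBM Analysis Suite. Scale: above 0.35 generally sequence-specific binding.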

Sequence	PBM E-score
GCATCATA	0.296
CGCGCGAG	0.302
AAGCCCTT	-0.0922
CCGTAATA	0.113
TGCTAGCA	0.263
CAAGTCCA	-0.0962
GCTATCGA	-0.0158
CTTTATAA	0.101
GTCTAAGA	0.151
AGTTAAAA	0.14
CAGCTGTC	0.253
CAATCGCA	0.00664
CATATTGC	-0.116
GCGAACAA	0.275
ATACGTAA	0.2
GGCTTCAA	-0.139
ATCCCAAT	-0.122
GTAAGCAA	0.345
GTCCGGAC	0.319
ATTATAAC	0.0512
GGGTCCGA	-0.21
CACCGTGC	0.161
ATTAAAAT	0.253
AAAATTCA	0.284
AATTTCTG	0.0718

Sequence	PBM E-score
CTGACAAC	0.0707
AAATTAAC	0.0173
AAGCACAG	0.0641
TGCTCCAA	0.0768
CGTCGCGA	0.111
GCCGCGGA	-0.00234
AGTCGGCG	0.0599
CTATCAAC	0.219
ACTTCAGG	-0.041
TGTATAAA	0.028
AATATATA	0.244
GGATCCGA	-0.00022
CTATATAA	0.0617
AAACGATA	0.128
CTGAAGTC	-0.0337
GCTGATAA	0.161
CAACCGAC	0.252
AATCCGCG	0.13
TTAATTAA	0.0562
ATATCAAC	0.253
ACGATCGT	-0.0266
CAGGTTAC	-0.0155
ATAAGCGA	0.287
CAAACTAA	0.258
AGCTCCAC	-0.0867

Sequence	PBM E-score
CTTGCTAC	-0.0445
CATAATCA	0.175
ATATATAG	0.175
CTGTCGGC	-0.107
GTACTAAA	0.054
TTAGCTAA	0.298
GATAATCA	0.169
GGTATCCA	0.135
ACAAAGTA	0.193
AAGCTGAT	0.216
TATGCGCA	0.0953
CGATACAA	0.0958
AATTATGT	0.167
ATGACATA	0.267
GATCGCGA	0.132
CCTCCAGA	-0.208
GACTACGA	-0.0382
CAGGTGCC	-0.0801
ATTCCGGA	0.254
CCTATTAA	-0.00224
CCGCCGTC	0.117
AACACGAT	0.123
GGCTAGCA	-0.135
AAATATTA	0.298
ACGGCGCC	0.139

Sequence	PBM E-score
TATAGGAA	0.127
GAACAAAA	0.274
AACCGCTT	0.0439
GGCACCTA	-0.156
ACGTAAGA	0.199
CAAATTTC	0.201
TCCGGAAA	0.252
CTGTGACA	0.209
CTGGCTGC	-0.0751
AGATCACA	-0.0498
CGCGATTA	0.187
ATTACAAA	0.425
TGCATACA	0.0433
GATTTCTA	0.123
ACTCGAGA	-0.0156
CATGTAAG	0.129
CCATATGA	-0.0943
CGCGCTGA	0.219
GTCAGCAC	0.261
AGAGAGGC	-0.297
TAGTTATA	0.068
AATCATGG	0.048
CTTATATC	0.0947
ACATATAT	0.155
AAGCGCGA	0.101

Sequence	PBM E-score
CTATCTTA	0.0111
ATAAATTA	0.364
CCAATTTC	0.105
AATAAATG	0.0809
ACTGTTTG	-0.0907
TTCCGGAA	0.316
CCTGCCTA	-0.0584
CTGTCCGA	0.189
CAGGTTTC	0.111
AGCAGCGG	-0.0904
TAATTACA	0.265
GAACTTCA	0.066
ACGGCCCT	-0.0728
AAGAGTCG	0.0695
CGTGATGA	0.0624
AATTCGCC	0.154
ATCAGCAT	0.192
TCCTCAAA	-0.166
GTGAGTAA	0.129
CCTGTGCC	-0.136
CAACCAAA	0.0894
GATACACC	0.257
CTCGGATA	0.193
CAGCAATA	0.188
CATATTTC	0.0121

Sequence	PBM E-score
CGGGTGGA	-0.0447
CAGCATAA	0.169
AACGAGCA	-0.0102
GCACGAAA	0.197
ACATGGCC	0.141
CGATACAC	0.00183
AGCTCACT	-0.0157
AATGCATT	0.229
GGCGCTAC	-0.214
CAAAATTA	0.187
AACGATAT	0.271
AGTTATAT	0.101
AATATGTG	0.251
GGGATGCA	-0.167
TGTGGCAA	0.0896
CTGGCCAG	-0.159
CATTAAGC	0.0681
CTCACGTA	-0.0707
GCGCGCAC	0.218
AAATCGAA	-0.156
ATTTTTCC	0.0266
CTCGAAGC	0.00892
ACGTACTC	-0.0542
GTCAGCAA	0.295
ACACGCGA	0.143

Sequence	PBM E-score
CGCAGACG	0.257
ATTGGCTC	0.0265
GCTGACCC	-0.145
ATGTCACG	0.0134
AAAATTGT	0.167
ACGCTGAC	0.3
GGCTTCCC	-0.0469
AATGTAAC	0.0359
GATGATTA	0.126
AAGTAACA	0.0629
CATAACGG	-0.00107
CACACTTC	0.0239
CTATGATA	0.0824
AAGTTGGT	0.252
TGTTGCAA	0.228
CAGCTAAA	-0.121
GTTCCGCA	0.252
ATATAATA	0.261
ACAGGCAA	0.0554
CAGGGTCC	-0.134
GGAAGAAA	-0.0518
ATTGCCTG	0.0283

From the supplement of paper PMC3334620
